This is a sample that favours compounds with a hit; in the whole collection about 4.6% have one here.
SKKanGAS inh: inhibitors of SKKanGAS S. pyogenes growth in kanamycin (SK-promoter or general growth effect) | BacTiter-Glo, 6 h | inhibition, % at 7.5 µM | 300,000 compounds, 1.3% hits;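 active means mean replicate score, as percent of positive control median, at least 50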;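 further: strain carries kanamycin resistance gene driven by streptokinase promoter and grows in 40 µg/ml kanamycin; loss of luminescence reflects streptokinase promoter inhibition or plain growth inhibition; 0% = median of DMSO wells and 100% = positive control at its reference dose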
TIM10 inh: inhibits growth of TIM10 yeast strain. S. cerevisiae TIM10 strain growth, BacTiter-Glo luminescence, 24 h. inhibition, % at 10 µM. 330,000 compounds, 1.4% hits;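 active means inhibition of 40% or more at the single tested concentration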;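 further: wild-type TIM10 isogenic control strain grown at permissive 25 °C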
PfHsp90 yeast 2: inhibits growth of yeast expressing Plasmodium falciparum Hsp90 | S. cerevisiae expressing PfHsp90, BacTiter-Glo ATP, 48 h; yeast lacking PDR1 and PDR3 efflux regulators | inhibition, % at 9.4 µM | 310,000 compounds, 0.32% hits;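 active means every replicate shows inhibition above about 80%, whatever the replicate mean, limit read from the data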;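 further: 0% = DMSO neutral controls and 100% = 20 µM radicicol positive controls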
V-ATPase pH: regulators of yeast V-ATPase proton transport | S. cerevisiae, pHLuorin cytosolic pH fluorescence | response, % at 10 µM | 350,000 compounds, 0.37% hits; in the data active means response mostly above about 7.3%, no sharp cut-off; inactive means mostly below about 5.4%; further: actives read high
tim23-1 inh: inhibits growth of tim23-1 mutant yeast | S. cerevisiae tim23-1 growth, BacTiter-Glo luminescence, 24 h | inhibition, % at 20 µM | 330,000 compounds, 1.3% hits;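 active means growth inhibition of the mutant yeast at or above 50%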;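 further: temperature-sensitive mutant grown at 25 °C; plate controls were DMSO-treated mutant yeast for no effect and medium wells lacking yeast for full effect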
tim10-1 inh: tim10-1 yeast growth inhibition; S. cerevisiae tim10-1 ts strain growth, BacTiter-Glo, 24 h; AID 463190; inhibition, % at 20 µM; 330,000 compounds, 2.2% hits;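 active means inhibition of at least 40%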;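 further: mutant grown at 25 °C; 0% = DMSO wells with yeast and 100% = wells holding no yeast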
tim10-1 conf: confirmation of tim10-1 mutant yeast growth inhibitors; shares compounds with tim10-1 inh; 7,400 compounds, 56% hits; inhibition, % at 20 µM; AID 463213; S. cerevisiae tim10-1 ts strain growth, BacTiter-Glo, 24 h;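 active means inhibition of yeast growth at or above a set limit in either of two repeat tests at 20 µM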;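 further: tim10-1 mutant grown at permissive 25 °C to find synthetic lethal compounds; 0% = DMSO yeast wells and 100% = medium wells without yeast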
Active calls of the source: *; nt = not tested or not shown.

SMILES	SKKanGAS inh	TIM10 inh	PfHsp90 yeast 2	V-ATPase pH	tim23-1 inh	tim10-1 inh	tim10-1 conf
FC(F)(F)c1cnc(Nc2ccc(N3CCOCC3)cc2)c(Cl)c1	-16.9	14.9	-114.7	-2.1	19.4	44.4*	20.9
COc1ccc2[nH]cc(CCNC(=O)COc3cc(C)cc4oc(=O)cc(C)c34)c2c1	5.3	11.7	7.7	-2.4	8.8	0.9	nt
CCN(CC)c1nc(-c2cccc(OC)c2O)nc2ccccc12	10.2	28.8	-36.3	-0.7	26.5	46.6*	36.2*
Cc1cccc2c1N(CCCOc1ccc(C(C)(C)C)cc1)C(=O)C2=O	22.3	27.1	-17.9	-3.3	46.7	40.3*	18.6
O=S(=O)(N/N=C1/CCCc2ccccc21)c1ccc(Br)cc1	10.3	36.4	-43.2	4.2	28.2	42.3*	23.8
O=C(Nc1cccc(C(F)(F)F)c1)N1CCC(c2nc(-c3ccc(F)cc3)no2)CC1	35.8	7.2	nt	-0.7	30.0	41.6*	38.7*
CC(C)c1nnc(NC(=O)CCS(=O)(=O)c2nc(-c3cccs3)cc(C(F)(F)F)n2)s1	-9.6	28.3	nt	-2.0	44.4	61.1*	44.5*
c1ccc2[nH]c(NN=C3CCCCCC3)nc2c1	21.0	1.7	-6.2	0.1	-3.0	13.9	nt
Cc1cccc(-n2c(C)c(C)c3c(N)ncnc32)c1	-1.6	0.4	-20.5	-2.0	26.3	10.3	nt
Cc1ccc2nc(NC(=O)C3CCN(S(=O)(=O)c4cccs4)CC3)sc2c1	23.8	31.1	0.5	1.5	20.7	41.9*	19.4
CCn1c(SCc2ccc(Cl)cc2)nc2nc3c(cc2c1=O)CCCC3	24.6	16.1	-8.8	-1.9	26.8	11.6	nt
CC1(c2ccc(OC(F)F)cc2)NC(=O)N(/N=C/c2c(O)ccc3ccccc23)C1=O (stereo not drawn)	-2.1	21.7	7.7	2.2	47.0	41.9*	26.8
Cc1ccc(-c2csc(N3C(=N)SCC3=O)n2)cc1	5.8	8.5	nt	nt	-10.1	12.1	nt
CCN(Cc1ccccc1)S(=O)(=O)c1ccc(C(=O)N(CCCN(C)C)c2nc3c(C)c(C)ccc3s2)cc1	26.9	5.4	14.3	-2.6	28.2	46.1*	-1.8
Cc1ccc(C(C)C)cc1C(=O)CC1(O)C(=O)N(C)c2ccccc21 (stereo not drawn)	3.1	32.5	-0.6	2.9	1.1	41.6*	32.5*
O=S(=O)(NCc1ccccc1)NCc1ccc(Cl)cc1Cl	-3.0	-40.5	15.8	1.1	7.2	2.3	nt
O=C(Oc1cc2oc(=O)c3c(c2cc1Cl)CCCC3)c1cccs1	31.2	23.0	-3.6	0.3	31.0	43.0*	16.6
COc1ccc(-n2cccc2/C=C2\C(=N)N3N=C(C(C)C)SC3=NC2=O)cc1	33.2	6.9	-20.9	-0.4	24.5	40.4*	25.8
COCCN(Cc1cc2cc(C)ccc2nc1Cl)C(=O)Nc1ccccc1OC	-0.6	3.7	16.3	1.5	-0.3	-9.8	nt
C=CCOC(=O)N1CCC2CC1c1cc(-c3cccc(C)c3)ccc12 (stereo not drawn)	nt	nt	-7.6	-1.6	nt	nt	nt
O=[N+]([O-])c1ccc(COc2cccc(CN3CCCCC3)c2)cc1	nt	nt	-23.2	0.4	nt	nt	nt
COc1ccccc1CNC(=O)Cn1cc([N+](=O)[O-])ccc1=O	-4.7	-4.9	-20.1	2.5	9.4	0.6	nt
Cc1ccccc1S(=O)(=O)Oc1cccc2c(O)cccc12	7.3	17.8	-13.6	0.3	29.8	37.8	nt
COc1cccc(N2CCN(C(=O)C3CCN(C(=O)Nc4ccccc4)CC3)CC2)c1	nt	nt	nt	-2.1	nt	nt	nt
COc1ccccc1NC(=O)CSC1CC(=O)N(c2ccc3c(c2)OCO3)C1=O (stereo not drawn)	-7.0	19.8	3.3	1.9	30.9	47.1*	44.6*
CC1CCCN(S(=O)(=O)c2cc3c4c(c2)C(C)C(=O)N4CCC3)C1 (stereo not drawn)	2.7	4.9	-16.2	4.1	-0.3	6.3	nt
CC1=CC(C)(C)Nc2ccc(OC(=O)CN3C(=O)c4ccccc4C3=O)cc21	-2.0	16.1	14.6	1.8	42.0	46.9*	32.5*
CCCOc1ccc(N2C(=O)CC(N3CCOCC3)C2=O)cc1 (stereo not drawn)	-1.1	15.9	23.6	0.0	17.0	-1.5	nt
